Laboratory results published in PubChem BioAssay (Tox21).
Results filed as inconclusive are left out. A call without a number means that no potency is given here. A number with no mark means an inactive call. Calls of active or inactive are those of the source. Unless noted, calls follow the shape of the dose curve; as a rule, active = well fitted cell-killing curve with a large enough effect in the repeat runs; inconclusive = weak or mixed curves; inactive = no such curve, though single readings can be large or run the other way.

tested on: not listed separately; test: qHTS assay to identify small molecule antagonists of the peroxisome proliferator-activated receptor delta (PPARd) signaling pathway - cell viability counter screen (AID 743213); conditions: PPARd-bla HEK293H viability, CellTiter-Glo luminescence, 17 h; series mostly up to 62 µM; viability change, negative = cytotoxic: at the top concentration; also: nearly all actives have a fitted effect of over 50% in size
How it was run: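 Cytotoxicity counter screen: CellTiter-Glo luminescence read 30 min after addition, in the same wells as the reporter assay. There, PPARd UAS-bla HEK293H cells (3000/well) were treated 17 h at 37 C with compound and 300 nM L165041.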

SMILES | Potency
C[C@]12CC[C@@H]3c4ccc(O)cc4CC[C@H]3[C@@H]1CCC2=O | inactive
Cc1c(N(C)C)c(=O)n(-c2ccccc2)n1C | inactive
COc1ccc(C(=O)c2ccccc2)c(O)c1 | inactive
NC(=O)OCC(COC(N)=O)c1ccccc1 | inactive
COc1ccc(O)cc1 | inactive
C[C@]12C=CC(=O)C=C1CC[C@@H]1[C@@H]2C(=O)C[C@@]2(C)[C@H]1CC[C@]2(O)C(=O)CO | inactive
O=c1cc[nH]c(=O)[nH]1 | inactive
CC(C)(C)CC(C)(C)c1ccc(O)c(-n2nc3ccccc3n2)c1 | inactive
C/C=C/c1ccc(O)c(OC)c1 | inactive

biological target: Peroxisome proliferator-activated receptor delta (Homo sapiens) (UniProt Q03181); test: qHTS assay to identify small molecule antagonists of the peroxisome proliferator-activated receptor delta (PPARd) signaling pathway (AID 743215; active = well fitted inhibition curve with a large enough effect in the signal ratio in the repeat runs, not every such curve was filed as active; the % refers to the signal ratio;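 also: cells stimulated with agonist L165041 at 300 nM final during compound exposure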); conditions: HEK293H PPARd-UAS-bla, beta-lactamase FRET ratio, antagonist, 17 h; series mostly up to 62 µM; ratio activity, negative = inhibition: at the top concentration
How it was run: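 Cells: HEK293H with a UAS-driven beta-lactamase reporter responsive to PPARd. Compounds were co-added with L165041 (300 nM, final) and incubated 17 h at 37 C before a 2 h room-temperature FRET substrate step and fluorescence reading.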

Peroxisome proliferator-activated receptor delta (Homo sapiens), sequence (Q03181 whole entry, looked up): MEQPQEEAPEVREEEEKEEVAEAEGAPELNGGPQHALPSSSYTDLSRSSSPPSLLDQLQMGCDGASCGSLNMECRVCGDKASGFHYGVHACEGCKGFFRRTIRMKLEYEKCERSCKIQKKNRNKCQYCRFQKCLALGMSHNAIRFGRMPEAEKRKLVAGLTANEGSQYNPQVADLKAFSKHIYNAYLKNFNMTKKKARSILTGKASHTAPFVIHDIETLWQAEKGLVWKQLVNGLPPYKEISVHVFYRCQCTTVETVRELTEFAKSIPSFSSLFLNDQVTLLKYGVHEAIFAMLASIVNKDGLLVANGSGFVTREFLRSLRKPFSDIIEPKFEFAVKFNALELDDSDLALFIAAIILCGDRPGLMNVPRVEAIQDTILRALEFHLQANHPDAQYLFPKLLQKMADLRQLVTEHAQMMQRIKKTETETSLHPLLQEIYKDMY

SMILES | outcome | ratio activity, negative = inhibition [%]
NC(=O)NO | inactive | 
CC1=C(/C=C/C(C)=C/C=C/C(C)=C/C(=O)O)C(C)(C)CCC1 | inactive | 
NCCNc1cccc2ccccc12 |  | 0.0949
c1ccc2[nH]c(-c3cscn3)nc2c1 | inactive | 
CC1=NN(c2ccccc2)C(=O)C1 | inactive | 
C[C@]12C[C@H](O)[C@H]3[C@@H](CCC4=CC(=O)CC[C@@]43C)[C@@H]1CC[C@@H]2C(=O)CO | inactive | 
CCn1cc(C(=O)O)c(=O)c2ccc(C)nc21 | inactive | 
COc1ccccc1NC(=O)CC(C)=O | inactive | 
C[C@]12CC[C@@H]3c4ccc(O)cc4C[C@@H](CCCCCCCCCS(=O)CCCC(F)(F)C(F)(F)F)[C@H]3[C@@H]1CC[C@@H]2O (stereo partly specified) | inactive | 
O=C(OCc1ccccc1)c1ccccc1 | inactive | 
O=C(O)CN(CC(=O)O)CC(=O)O | inactive | 
CCCCOCCOCCSC#N | inactive | 
C#C[C@]1(O)CC[C@H]2[C@@H]3CCc4cc(O)ccc4[C@H]3CC[C@@]21C |  | -19.1
NC(=O)c1ccc([N+](=O)[O-])cc1Cl | inactive | 
Cc1c(N(C)C)c(=O)n(-c2ccccc2)n1C | inactive | 
COc1ccc(C(=O)c2ccccc2)c(O)c1 | inactive | 
NC(=O)OCC(COC(N)=O)c1ccccc1 | inactive | 
COc1ccc(O)cc1 | inactive | 
O=c1cc[nH]c(=O)[nH]1 | inactive | 
CC(C)(C)CC(C)(C)c1ccc(O)c(-n2nc3ccccc3n2)c1 | inactive | 

biological target: Bile acid receptor (Homo sapiens) (UniProt Q96RI1); test: qHTS assay to identify small molecule antagonists of the farnesoid-X-receptor (FXR) signaling pathway (AID 743217; active = well fitted inhibition curve with a large enough effect in the signal ratio in the repeat runs, not every such curve was filed as active; the % refers to the signal ratio); conditions: HEK293T FXR-UAS-bla, beta-lactamase ratio, CDCA-stimulated, 16 h; series mostly up to 62.6 µM; activity change, negative = inhibition: at the top concentration
How it was run: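 Cells carrying a UAS-driven beta-lactamase reporter (GeneBLAzer FXR-UAS-bla HEK 293T) were plated and rested 5 h at 37 °C. Compounds in DMSO were added alongside chenodeoxycholic acid agonist at 50 uM final and left 16 h at 37 °C before FRET substrate readout.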

Bile acid receptor (Homo sapiens), sequence (Q96RI1 whole entry, looked up): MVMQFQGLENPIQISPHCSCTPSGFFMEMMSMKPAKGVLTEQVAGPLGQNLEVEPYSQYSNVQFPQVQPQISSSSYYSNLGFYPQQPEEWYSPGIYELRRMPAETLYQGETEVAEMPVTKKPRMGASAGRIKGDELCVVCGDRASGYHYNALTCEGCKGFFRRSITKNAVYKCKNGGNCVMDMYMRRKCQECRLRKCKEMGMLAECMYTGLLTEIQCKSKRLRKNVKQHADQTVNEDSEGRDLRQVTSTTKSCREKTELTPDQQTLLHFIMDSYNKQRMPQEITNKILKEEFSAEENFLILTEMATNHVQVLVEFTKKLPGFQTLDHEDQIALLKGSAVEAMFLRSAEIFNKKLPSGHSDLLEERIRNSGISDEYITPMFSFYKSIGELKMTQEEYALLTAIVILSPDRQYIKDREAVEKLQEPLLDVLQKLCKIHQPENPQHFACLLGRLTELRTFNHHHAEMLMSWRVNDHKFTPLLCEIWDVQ

SMILES | Potency | activity change, negative = inhibition [%]
c1ccc2[nH]c(-c3cscn3)nc2c1 | inactive | 
CC1=NN(c2ccccc2)C(=O)C1 | inactive | 
C[C@]12C[C@H](O)[C@H]3[C@@H](CCC4=CC(=O)CC[C@@]43C)[C@@H]1CC[C@@H]2C(=O)CO | inactive | 
CCn1cc(C(=O)O)c(=O)c2ccc(C)nc21 | inactive | 
CC(=O)/C=C/C1=C(C)CCCC1(C)C | inactive | 
CC(C)=CCC/C(C)=C/CO | inactive | 
O=C(OCc1ccccc1)c1ccccc1 | inactive | 
O=C(O)CN(CC(=O)O)CC(=O)O | inactive | 
NC(=O)c1ccc([N+](=O)[O-])cc1Cl | inactive | 
C[C@]12CC[C@@H]3c4ccc(O)cc4CC[C@H]3[C@@H]1CCC2=O |  | -16.7
Cc1c(N(C)C)c(=O)n(-c2ccccc2)n1C | inactive | 
COc1ccc(C(=O)c2ccccc2)c(O)c1 | inactive | 
